Several values for one entry are separate records, joined by “and”; a condition that tells them apart may be missing. Equal values may be shown once. Out of some 5,500 compounds screened, about 2,000 (36%) were called active. Not shown: some 18% with an inconclusive outcome. Rule as the data show it: active = normalized growth mostly below about 0.91 (no sharp cut-off); inconclusive = no clear call, values can overlap the other calls; inactive = mostly above about 0.92. This is one part of the list.
Experiment: chemical genetic growth profiling, strain panel (AID 1159580);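 also: tested at 20 µM; growth read once vehicle control cultures reached saturation at 30 °C; 1 = growth at the plate median or of vehicle wells; lower values mean less growth of the strain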
Conditions: S. cerevisiae deletion strains, growth OD

Measured: normalized growth

Nc1ncnc2c1ncn2[C@@H]1O[C@H](CO)[C@@H](O)[C@H]1O
inactive: locus YAL021C, strain ccr4, stronger effect = lower value 0.97 | locus YAL026C, strain drs2, stronger effect = lower value 0.989 | locus YAL030W, strain snc1, stronger effect = lower value 0.995 | locus YBL061C, strain skt5, stronger effect = lower value 0.98 | locus YBR009C, strain hhf1, stronger effect = lower value 0.987 | locus YBR021W, strain FUR4, stronger effect = lower value 1.13 | locus YBR023C, strain chs3, stronger effect = lower value 0.972 | locus YBR171W, strain sec66, stronger effect = lower value 0.968 | locus YBR229C, strain ROT2, stronger effect = lower value 0.951 | locus YBR231C, strain swc5, stronger effect = lower value 1 | locus YBR279W, strain paf1, stronger effect = lower value 0.991 | locus YCL011C, strain gbp2, stronger effect = lower value 0.975 | locus YCL016C, strain dcc1, stronger effect = lower value 0.953 | locus YCL029C, strain bik1, stronger effect = lower value 0.972 | locus YCL061C, strain MRC1, stronger effect = lower value 0.966 | locus YCL069W, strain vba3, stronger effect = lower value 0.985 | locus YCR088W, strain abp1, stronger effect = lower value 0.994 | locus YDL005C, strain med2, stronger effect = lower value 0.992 | locus YDL035C, strain GPR1, stronger effect = lower value 0.987 | locus YDL040C, strain nat1, stronger effect = lower value 0.99 | locus YDL074C, strain BRE1, stronger effect = lower value 1.02 | locus YDL101C, strain DUN1, stronger effect = lower value 0.97 | locus YDL134C, strain PPH21, stronger effect = lower value 0.983 | locus YDL185W, strain tfp1, stronger effect = lower value 0.955 | locus YDL192W, strain arf1, stronger effect = lower value 0.982 | locus YDR001C, strain nth1, stronger effect = lower value 0.986 | locus YDR069C, strain doa4, stronger effect = lower value 1.02 | locus YDR101C, strain arx1, stronger effect = lower value 1.03 | locus YDR137W, strain rgp1, stronger effect = lower value 0.96 | locus YDR159W, strain sac3, stronger effect = lower value 0.994 | locus YDR162C, strain NBP2, stronger effect = lower value 0.948 | locus YDR195W, strain ref2 1.01 | locus YDR297W, strain sur2, stronger effect = lower value 0.985 | locus YDR318W, strain mcm21, stronger effect = lower value 0.973 | locus YDR334W, strain swr1, stronger effect = lower value 0.986 | locus YDR335W, strain msn5, stronger effect = lower value 0.987 | locus YDR388W, stronger effect = lower value 0.948 | locus YDR392W, strain spt3, stronger effect = lower value 0.904 | locus YDR502C, strain sam2, stronger effect = lower value 0.997 | locus YEL003W, strain gim4, stronger effect = lower value 0.994 | locus YEL037C, strain rad23, stronger effect = lower value 0.99 | locus YEL061C, strain CIN8 (second series), stronger effect = lower value 0.987 | locus YEL061C, strain CIN8, stronger effect = lower value 0.986 | locus YER015W, strain faa2, stronger effect = lower value 0.986 | locus YER016W, strain bim1, stronger effect = lower value 0.997 | locus YER110C, stronger effect = lower value 0.975 | locus YER111C, strain swi4, stronger effect = lower value 0.977 | locus YER155C, strain BEM2 (second series), stronger effect = lower value 1.01 | locus YER155C, strain BEM2, stronger effect = lower value 0.974 | locus YER167W, strain BCK2, stronger effect = lower value 0.988 | locus YFR010W, strain ubp6, stronger effect = lower value 0.99 | locus YGL078C, strain dbp3, stronger effect = lower value 0.986 | locus YGL086W, strain mad1, stronger effect = lower value 1.03 | locus YGL167C, strain pmr1, stronger effect = lower value 0.981 | locus YGL173C, strain kem1, stronger effect = lower value 0.98 | locus YGL227W, strain vid30, stronger effect = lower value 0.987 | locus YGL240W, strain doc1, stronger effect = lower value 0.989 | locus YGL248W, strain PDE1, stronger effect = lower value 0.979 | locus YGL253W, strain hxk2, stronger effect = lower value 0.988 | locus YGR135W, strain pre9, stronger effect = lower value 0.975 | locus YGR229C, strain SMI1, stronger effect = lower value 1 | locus YGR252W, strain gcn5, stronger effect = lower value 0.959 | locus YHR013C, strain ard1, stronger effect = lower value 0.955 | locus YHR027C, strain rpn1, stronger effect = lower value 0.981 | locus YHR030C, strain SLT2, stronger effect = lower value 0.994 and 1.01 | locus YHR079C, strain IRE1 (second series), stronger effect = lower value 0.982 | locus YHR079C, strain IRE1, stronger effect = lower value 1.03 | locus YHR094C, strain hxt1, stronger effect = lower value 0.97 | locus YHR129C, strain ARP1, stronger effect = lower value 0.995 | locus YHR142W, strain chs7, stronger effect = lower value 0.939 | locus YHR200W, strain rpn10, stronger effect = lower value 0.986 | locus YIL066C, strain RNR3, stronger effect = lower value 0.978 | locus YIL073C, strain SPO22, stronger effect = lower value 0.947 | locus YIL125W, strain kgd1, stronger effect = lower value 0.98 | locus YIR030C, strain dcg1, stronger effect = lower value 0.976 | locus YJL092W, strain hpr5, stronger effect = lower value 0.984 | locus YJL095W, strain BCK1 (second series), stronger effect = lower value 0.987 | locus YJL095W, strain BCK1, stronger effect = lower value 0.983 and 1.02 | locus YJL115W, strain asf1, stronger effect = lower value 0.987 | locus YJL129C, strain trk1, stronger effect = lower value 0.972 | locus YJL134W, strain LCB3, stronger effect = lower value 0.985 | locus YJL154C, strain vps35, stronger effect = lower value 0.999 | locus YJL164C, strain tpk1, stronger effect = lower value 0.981 | locus YJL166W, strain qcr8, stronger effect = lower value 0.969 | locus YJL168C, strain set2, stronger effect = lower value 0.99 | locus YJL187C, strain SWE1 (second series), stronger effect = lower value 0.968 | locus YJL187C, strain SWE1, stronger effect = lower value 0.992 | locus YJR043C, strain POL32, stronger effect = lower value 0.992

Source: PubChem BioAssay AID1159580 (chemical genetic matrix, 2015)
